# Legend:
# Assay in all cases: DAPPL (digital affinity profiling via proximity ligation, sequencing); 10 mM Tris-HCl pH 7.5, 50 mM NaCl, 1 mM DTT, 4% glycerol, room temperature, 30 min; GST-TFs on glutathione beads, 16-mer random dsDNA library, 0.1% formaldehyde crosslink after washing; high values mean tight binding
# FLI1 = biological target: T1, FLI1 (Homo sapiens, UniProt Q01543 1-452); settings: protein: recombinant; tags: N-terminal GST; dsDNA, one strand shown
# T1 sequence: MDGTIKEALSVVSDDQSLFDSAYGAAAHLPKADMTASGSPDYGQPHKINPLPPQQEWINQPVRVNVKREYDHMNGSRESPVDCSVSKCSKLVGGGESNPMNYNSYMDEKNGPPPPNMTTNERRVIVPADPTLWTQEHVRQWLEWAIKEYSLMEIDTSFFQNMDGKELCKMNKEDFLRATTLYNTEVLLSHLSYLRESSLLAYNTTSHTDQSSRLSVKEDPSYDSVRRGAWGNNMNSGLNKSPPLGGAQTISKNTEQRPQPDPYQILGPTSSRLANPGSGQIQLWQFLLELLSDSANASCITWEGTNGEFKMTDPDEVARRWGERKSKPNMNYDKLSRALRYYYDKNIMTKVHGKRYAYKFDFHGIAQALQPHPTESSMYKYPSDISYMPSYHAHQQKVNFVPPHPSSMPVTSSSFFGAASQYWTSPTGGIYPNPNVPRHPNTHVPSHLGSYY
# Method in brief: (§1)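 Pools of DNA-barcoded human transcription factors, expressed in yeast as GST fusions on glutathione beads and combined with a tag-only sample, were incubated with 200 nmole of a 16-mer random double-stranded DNA library. Incubation took 30 min at room temperature in Tris/NaCl/DTT/glycerol buffer and was followed by washing, 0.1% formaldehyde crosslinking, proximity ligation (BsaI/T4 ligase, 1 h, 37 °C), PCR amplification and sequencing on an Illumina NextSeq500. Binding signal is the ratio of a hexamer's read frequency for a factor to its frequency for the tag-only sample.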
# ELK1 = biological target: T2, ELK1 (Homo sapiens, UniProt P19419 1-428); settings: protein: recombinant; tags: N-terminal GST; dsDNA, one strand shown
# T2 sequence: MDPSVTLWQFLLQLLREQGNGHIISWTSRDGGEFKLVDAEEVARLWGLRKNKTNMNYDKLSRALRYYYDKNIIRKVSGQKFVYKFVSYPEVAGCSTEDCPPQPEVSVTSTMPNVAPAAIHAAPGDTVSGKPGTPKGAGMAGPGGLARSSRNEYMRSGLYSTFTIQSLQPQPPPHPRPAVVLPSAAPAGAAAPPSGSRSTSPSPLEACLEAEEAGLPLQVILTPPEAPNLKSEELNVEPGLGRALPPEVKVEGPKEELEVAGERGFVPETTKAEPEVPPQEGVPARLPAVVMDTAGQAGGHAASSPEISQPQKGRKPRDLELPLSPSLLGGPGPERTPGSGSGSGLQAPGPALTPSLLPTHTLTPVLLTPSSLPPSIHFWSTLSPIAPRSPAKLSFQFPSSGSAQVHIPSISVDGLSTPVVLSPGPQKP
# Method in brief: as §1
# GABPA = biological target: T3, GABPA (Homo sapiens, UniProt Q06546 1-454); settings: protein: recombinant; tags: N-terminal GST; dsDNA, one strand shown
# T3 sequence: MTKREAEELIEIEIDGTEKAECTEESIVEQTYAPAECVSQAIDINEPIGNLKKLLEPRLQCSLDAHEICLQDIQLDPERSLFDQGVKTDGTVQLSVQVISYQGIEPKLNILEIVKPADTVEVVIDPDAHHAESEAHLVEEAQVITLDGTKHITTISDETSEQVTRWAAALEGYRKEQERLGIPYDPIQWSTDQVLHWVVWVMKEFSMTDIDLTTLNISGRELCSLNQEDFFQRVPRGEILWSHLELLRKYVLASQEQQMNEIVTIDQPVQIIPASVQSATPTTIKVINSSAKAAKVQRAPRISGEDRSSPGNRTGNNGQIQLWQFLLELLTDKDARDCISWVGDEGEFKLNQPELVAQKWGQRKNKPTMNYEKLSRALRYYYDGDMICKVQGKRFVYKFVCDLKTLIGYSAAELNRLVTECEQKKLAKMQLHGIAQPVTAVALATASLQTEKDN
# Method in brief: as §1
# ERG = biological target: T4, ERG (Homo sapiens, UniProt P11308 1-479); settings: protein: recombinant; tags: N-terminal GST; dsDNA, one strand shown
# T4 sequence: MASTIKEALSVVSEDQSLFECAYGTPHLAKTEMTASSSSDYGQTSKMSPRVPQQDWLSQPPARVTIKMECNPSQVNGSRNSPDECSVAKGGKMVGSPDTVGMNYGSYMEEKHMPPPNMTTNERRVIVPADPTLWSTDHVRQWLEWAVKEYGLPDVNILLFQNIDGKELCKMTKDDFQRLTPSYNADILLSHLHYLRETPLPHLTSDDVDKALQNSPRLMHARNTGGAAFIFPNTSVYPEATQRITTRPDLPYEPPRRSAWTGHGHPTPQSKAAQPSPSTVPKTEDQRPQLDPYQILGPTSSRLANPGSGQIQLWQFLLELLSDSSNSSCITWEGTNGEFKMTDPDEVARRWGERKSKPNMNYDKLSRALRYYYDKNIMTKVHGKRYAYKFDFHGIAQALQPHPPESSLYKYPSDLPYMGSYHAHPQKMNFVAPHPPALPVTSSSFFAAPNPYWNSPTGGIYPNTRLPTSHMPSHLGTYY
# Method in brief: as §1
# ELF1 = ELF1 (Homo sapiens, UniProt P32519 1-619); settings: protein: recombinant; tags: N-terminal GST; dsDNA, one strand shown
# ELF1, sequence (P32519 whole entry): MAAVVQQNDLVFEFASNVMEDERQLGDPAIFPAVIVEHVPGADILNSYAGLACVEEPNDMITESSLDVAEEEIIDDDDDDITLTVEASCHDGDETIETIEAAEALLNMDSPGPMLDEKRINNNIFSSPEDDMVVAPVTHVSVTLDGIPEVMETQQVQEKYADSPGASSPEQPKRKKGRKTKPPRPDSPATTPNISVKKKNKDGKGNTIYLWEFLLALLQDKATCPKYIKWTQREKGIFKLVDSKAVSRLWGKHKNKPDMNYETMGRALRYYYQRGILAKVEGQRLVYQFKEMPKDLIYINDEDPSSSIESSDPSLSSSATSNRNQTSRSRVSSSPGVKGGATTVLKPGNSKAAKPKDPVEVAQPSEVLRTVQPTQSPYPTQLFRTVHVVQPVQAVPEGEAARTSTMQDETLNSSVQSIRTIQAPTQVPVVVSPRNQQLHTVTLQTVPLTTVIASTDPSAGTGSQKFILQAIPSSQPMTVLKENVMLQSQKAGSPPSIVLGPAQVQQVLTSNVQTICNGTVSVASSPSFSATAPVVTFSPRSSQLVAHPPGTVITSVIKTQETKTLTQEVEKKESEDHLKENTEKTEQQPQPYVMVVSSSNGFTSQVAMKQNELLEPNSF
# Method in brief: as §1
# EHF = biological target: T5, EHF (Homo sapiens, UniProt Q9NZC4 1-300); settings: protein: recombinant; tags: N-terminal GST; dsDNA, one strand shown
# T5 sequence: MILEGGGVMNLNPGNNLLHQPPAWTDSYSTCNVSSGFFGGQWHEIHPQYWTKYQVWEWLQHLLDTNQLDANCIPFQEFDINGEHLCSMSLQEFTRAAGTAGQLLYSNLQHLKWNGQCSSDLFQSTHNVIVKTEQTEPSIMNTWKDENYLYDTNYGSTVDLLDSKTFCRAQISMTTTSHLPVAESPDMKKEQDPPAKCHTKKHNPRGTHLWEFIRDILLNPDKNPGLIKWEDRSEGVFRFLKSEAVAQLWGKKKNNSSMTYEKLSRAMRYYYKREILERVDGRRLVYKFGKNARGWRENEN
# Method in brief: as §1
# SPI1 = SPI1 (Homo sapiens, UniProt P17947 1-270); settings: protein: recombinant; tags: N-terminal GST; dsDNA, one strand shown
# Method in brief: as §1
# SPIB = SPIB (Homo sapiens, UniProt Q01892 1-262); settings: protein: recombinant; tags: N-terminal GST; dsDNA, one strand shown
# SPIB, sequence (Q01892 whole entry): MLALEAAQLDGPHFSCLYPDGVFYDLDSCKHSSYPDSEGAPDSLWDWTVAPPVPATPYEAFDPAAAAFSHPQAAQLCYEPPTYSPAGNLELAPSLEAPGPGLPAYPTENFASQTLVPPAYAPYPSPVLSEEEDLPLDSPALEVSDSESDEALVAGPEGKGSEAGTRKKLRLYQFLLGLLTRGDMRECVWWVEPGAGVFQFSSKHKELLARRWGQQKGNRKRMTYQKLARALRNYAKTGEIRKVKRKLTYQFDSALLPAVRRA
# Method in brief: as §1
# ELK3 = biological target: T6, ELK3 (Homo sapiens, UniProt P41970 1-407); settings: protein: recombinant; tags: N-terminal GST; dsDNA, one strand shown
# T6 sequence: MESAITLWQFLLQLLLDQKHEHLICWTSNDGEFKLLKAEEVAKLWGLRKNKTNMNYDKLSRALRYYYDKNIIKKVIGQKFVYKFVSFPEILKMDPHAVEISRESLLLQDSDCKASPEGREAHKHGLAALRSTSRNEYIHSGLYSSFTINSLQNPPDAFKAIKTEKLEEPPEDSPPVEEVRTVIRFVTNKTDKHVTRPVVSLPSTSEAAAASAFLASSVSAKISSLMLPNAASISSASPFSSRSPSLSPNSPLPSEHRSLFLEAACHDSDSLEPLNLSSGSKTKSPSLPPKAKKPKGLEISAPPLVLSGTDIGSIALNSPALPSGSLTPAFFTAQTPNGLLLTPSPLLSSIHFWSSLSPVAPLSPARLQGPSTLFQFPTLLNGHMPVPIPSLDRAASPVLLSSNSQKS
# Method in brief: as §1
# FEV = biological target: T7, FEV (Homo sapiens, UniProt Q99581 1-238); settings: protein: recombinant; tags: N-terminal GST; dsDNA, one strand shown
# T7 sequence: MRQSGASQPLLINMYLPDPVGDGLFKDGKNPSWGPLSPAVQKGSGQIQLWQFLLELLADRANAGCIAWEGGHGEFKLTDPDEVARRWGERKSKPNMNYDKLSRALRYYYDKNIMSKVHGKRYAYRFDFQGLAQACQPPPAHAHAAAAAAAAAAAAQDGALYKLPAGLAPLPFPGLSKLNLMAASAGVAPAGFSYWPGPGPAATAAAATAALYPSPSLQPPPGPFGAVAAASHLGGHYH
# Method in brief: as §1
# ETV5 = ETV5 (Homo sapiens, UniProt P41161 1-510); settings: protein: recombinant; tags: N-terminal GST; dsDNA, one strand shown
# ETV5, sequence (P41161 whole entry): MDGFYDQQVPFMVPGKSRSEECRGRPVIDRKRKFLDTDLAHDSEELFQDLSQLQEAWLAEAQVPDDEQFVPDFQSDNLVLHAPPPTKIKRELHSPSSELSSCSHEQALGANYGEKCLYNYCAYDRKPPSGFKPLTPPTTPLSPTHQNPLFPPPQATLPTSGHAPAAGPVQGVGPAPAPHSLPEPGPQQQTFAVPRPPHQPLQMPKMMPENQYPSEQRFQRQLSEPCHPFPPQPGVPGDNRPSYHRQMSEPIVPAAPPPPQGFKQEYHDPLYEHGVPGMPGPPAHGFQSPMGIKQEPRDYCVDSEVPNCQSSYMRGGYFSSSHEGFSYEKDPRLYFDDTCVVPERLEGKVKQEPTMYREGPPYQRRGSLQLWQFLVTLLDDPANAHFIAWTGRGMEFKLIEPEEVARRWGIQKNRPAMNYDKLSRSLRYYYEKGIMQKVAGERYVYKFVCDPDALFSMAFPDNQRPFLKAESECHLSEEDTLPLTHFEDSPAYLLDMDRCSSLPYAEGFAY
# Method in brief: as §1
# HSF1 = HSF1 (Homo sapiens, UniProt Q00613 1-529); settings: protein: recombinant; tags: N-terminal GST; chain copies: 3; dsDNA, one strand shown
# HSF1, sequence (Q00613 whole entry): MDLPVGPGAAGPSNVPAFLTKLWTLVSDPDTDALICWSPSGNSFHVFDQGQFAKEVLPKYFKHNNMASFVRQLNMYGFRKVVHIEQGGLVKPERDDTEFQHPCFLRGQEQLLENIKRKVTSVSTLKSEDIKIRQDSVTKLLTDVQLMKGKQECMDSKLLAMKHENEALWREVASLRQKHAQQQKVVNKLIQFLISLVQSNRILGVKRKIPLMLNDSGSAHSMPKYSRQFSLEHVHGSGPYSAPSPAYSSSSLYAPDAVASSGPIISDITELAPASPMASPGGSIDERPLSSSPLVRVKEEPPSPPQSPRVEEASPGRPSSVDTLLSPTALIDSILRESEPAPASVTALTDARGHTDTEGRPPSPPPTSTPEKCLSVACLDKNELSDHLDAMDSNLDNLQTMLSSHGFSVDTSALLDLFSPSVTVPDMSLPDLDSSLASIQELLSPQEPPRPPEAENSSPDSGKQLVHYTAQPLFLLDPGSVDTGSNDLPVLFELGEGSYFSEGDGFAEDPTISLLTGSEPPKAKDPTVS
# Method in brief: as §1
# SPIC = biological target: T8, SPIC (Homo sapiens, UniProt Q8N5J4 1-248); settings: protein: recombinant; tags: N-terminal GST; dsDNA, one strand shown
# T8 sequence: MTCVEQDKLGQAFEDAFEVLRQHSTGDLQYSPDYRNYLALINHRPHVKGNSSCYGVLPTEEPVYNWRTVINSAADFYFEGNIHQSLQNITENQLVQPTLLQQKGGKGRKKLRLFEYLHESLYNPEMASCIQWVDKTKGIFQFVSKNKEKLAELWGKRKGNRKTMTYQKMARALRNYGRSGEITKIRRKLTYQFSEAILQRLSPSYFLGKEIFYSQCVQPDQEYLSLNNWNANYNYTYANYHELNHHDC
# Method in brief: as §1
# ELF4 = ELF4 (Homo sapiens, UniProt Q99607 1-663); settings: protein: recombinant; tags: N-terminal GST; dsDNA, one strand shown
# ELF4, sequence (Q99607 whole entry): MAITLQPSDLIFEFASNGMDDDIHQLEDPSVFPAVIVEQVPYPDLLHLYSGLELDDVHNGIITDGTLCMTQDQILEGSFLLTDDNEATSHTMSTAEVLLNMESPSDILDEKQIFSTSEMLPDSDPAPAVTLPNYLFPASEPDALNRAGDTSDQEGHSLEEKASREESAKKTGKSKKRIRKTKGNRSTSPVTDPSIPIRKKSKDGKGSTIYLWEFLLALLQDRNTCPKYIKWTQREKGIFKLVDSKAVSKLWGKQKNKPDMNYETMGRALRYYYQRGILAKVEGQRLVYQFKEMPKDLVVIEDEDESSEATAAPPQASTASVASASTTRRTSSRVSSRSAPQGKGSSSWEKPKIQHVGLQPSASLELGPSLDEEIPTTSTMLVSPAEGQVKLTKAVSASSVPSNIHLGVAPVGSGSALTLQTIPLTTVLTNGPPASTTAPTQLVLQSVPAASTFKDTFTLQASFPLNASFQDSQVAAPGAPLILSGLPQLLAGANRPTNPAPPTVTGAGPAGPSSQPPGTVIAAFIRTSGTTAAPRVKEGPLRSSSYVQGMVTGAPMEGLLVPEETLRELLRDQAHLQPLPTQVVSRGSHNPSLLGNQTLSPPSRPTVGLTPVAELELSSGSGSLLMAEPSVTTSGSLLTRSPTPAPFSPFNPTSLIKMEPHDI
# Method in brief: as §1
# ELK4 = biological target: T9, ELK4 (Homo sapiens, UniProt P28324-2 1-405); settings: protein: recombinant; tags: N-terminal GST; dsDNA, one strand shown
# T9 sequence: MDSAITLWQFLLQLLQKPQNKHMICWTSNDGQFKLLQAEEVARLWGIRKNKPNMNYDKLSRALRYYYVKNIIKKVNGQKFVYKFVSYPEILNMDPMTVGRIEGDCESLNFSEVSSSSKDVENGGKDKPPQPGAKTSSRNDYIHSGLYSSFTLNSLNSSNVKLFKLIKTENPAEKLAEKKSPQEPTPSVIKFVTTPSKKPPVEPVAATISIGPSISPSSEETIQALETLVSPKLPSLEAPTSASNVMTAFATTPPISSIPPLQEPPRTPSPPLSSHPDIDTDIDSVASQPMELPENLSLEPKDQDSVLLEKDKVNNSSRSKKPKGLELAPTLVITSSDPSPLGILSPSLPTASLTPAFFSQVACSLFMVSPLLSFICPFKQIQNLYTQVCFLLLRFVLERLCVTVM
# Method in brief: as §1
# ETV2 = biological target: T10, ETV2 (Homo sapiens, UniProt O00321 1-342); settings: protein: recombinant; tags: N-terminal GST; dsDNA, one strand shown
# T10 sequence: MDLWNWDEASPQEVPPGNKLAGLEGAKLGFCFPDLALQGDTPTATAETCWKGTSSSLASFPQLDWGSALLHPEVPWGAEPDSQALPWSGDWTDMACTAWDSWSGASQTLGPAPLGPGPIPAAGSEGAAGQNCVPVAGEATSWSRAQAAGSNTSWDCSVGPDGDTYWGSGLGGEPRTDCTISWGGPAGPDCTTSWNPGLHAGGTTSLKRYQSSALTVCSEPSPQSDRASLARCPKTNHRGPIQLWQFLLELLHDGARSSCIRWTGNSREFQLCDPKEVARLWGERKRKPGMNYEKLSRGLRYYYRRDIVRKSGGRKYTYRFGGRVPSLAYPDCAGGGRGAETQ
# Method in brief: as §1
# ELF3 = biological target: T11, ELF3 (Homo sapiens, UniProt P78545 1-371); settings: protein: recombinant; tags: N-terminal GST; dsDNA, one strand shown
# T11 sequence: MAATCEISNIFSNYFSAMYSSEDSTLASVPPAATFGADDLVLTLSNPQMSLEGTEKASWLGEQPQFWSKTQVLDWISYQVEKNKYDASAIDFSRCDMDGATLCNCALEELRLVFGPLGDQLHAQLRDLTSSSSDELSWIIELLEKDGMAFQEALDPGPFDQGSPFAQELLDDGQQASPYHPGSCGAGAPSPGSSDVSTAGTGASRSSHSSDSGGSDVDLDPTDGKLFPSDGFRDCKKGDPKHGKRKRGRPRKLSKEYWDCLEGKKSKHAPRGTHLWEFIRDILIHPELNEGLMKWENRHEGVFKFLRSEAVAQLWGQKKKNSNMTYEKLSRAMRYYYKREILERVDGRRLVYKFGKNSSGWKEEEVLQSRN
# Method in brief: as §1
# CRX = CRX (Homo sapiens, UniProt O43186 1-299); settings: protein: recombinant; tags: N-terminal GST; dsDNA, one strand shown
# CRX, sequence (O43186 whole entry): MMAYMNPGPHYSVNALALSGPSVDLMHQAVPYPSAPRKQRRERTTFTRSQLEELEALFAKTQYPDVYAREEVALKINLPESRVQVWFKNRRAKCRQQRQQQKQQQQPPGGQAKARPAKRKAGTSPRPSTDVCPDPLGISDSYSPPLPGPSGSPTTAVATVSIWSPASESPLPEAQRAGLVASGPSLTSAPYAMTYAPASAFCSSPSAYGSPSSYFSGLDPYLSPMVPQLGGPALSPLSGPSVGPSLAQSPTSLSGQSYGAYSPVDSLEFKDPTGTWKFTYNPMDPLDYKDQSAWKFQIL
# Method in brief: as §1
# ETV1 = ETV1 (Homo sapiens, UniProt P50549 1-477); settings: protein: recombinant; tags: N-terminal GST; dsDNA, one strand shown
# ETV1, sequence (P50549 whole entry): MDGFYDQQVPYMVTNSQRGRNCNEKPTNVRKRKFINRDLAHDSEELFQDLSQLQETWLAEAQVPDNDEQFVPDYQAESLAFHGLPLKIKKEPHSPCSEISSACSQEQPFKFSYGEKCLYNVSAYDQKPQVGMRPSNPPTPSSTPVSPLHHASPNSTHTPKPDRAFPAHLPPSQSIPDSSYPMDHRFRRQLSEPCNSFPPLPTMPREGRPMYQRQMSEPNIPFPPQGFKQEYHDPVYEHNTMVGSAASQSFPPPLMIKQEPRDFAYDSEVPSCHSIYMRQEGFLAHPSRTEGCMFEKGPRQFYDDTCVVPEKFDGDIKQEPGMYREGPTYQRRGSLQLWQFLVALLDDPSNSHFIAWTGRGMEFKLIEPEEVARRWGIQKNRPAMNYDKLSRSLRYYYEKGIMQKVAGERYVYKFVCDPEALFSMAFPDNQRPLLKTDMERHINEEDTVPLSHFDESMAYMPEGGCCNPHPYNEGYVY
# Method in brief: as §1
sequence,measurement,setting,value
TAGTCC,binding signal,FLI1,"1.09 fold enrichment (6-mer frequency, TF over GST control)"
same,binding signal,ELK1,"1.05 fold enrichment (6-mer frequency, TF over GST control)"
same,binding signal,GABPA,"1.12 fold enrichment (6-mer frequency, TF over GST control)"
same,binding signal,ERG,"1.08 fold enrichment (6-mer frequency, TF over GST control)"
same,binding signal,ELF1,"1.15 fold enrichment (6-mer frequency, TF over GST control)"
same,binding signal,EHF,"1.05 fold enrichment (6-mer frequency, TF over GST control)"
same,binding signal,SPI1,"1.07 fold enrichment (6-mer frequency, TF over GST control)"
same,binding signal,SPIB,"1.06 fold enrichment (6-mer frequency, TF over GST control)"
same,binding signal,ELK3,"1.07 fold enrichment (6-mer frequency, TF over GST control)"
same,binding signal,FEV,"1.07 fold enrichment (6-mer frequency, TF over GST control)"
same,binding signal,ETV5,"1.14 fold enrichment (6-mer frequency, TF over GST control)"
same,binding signal,HSF1,"1.21 fold enrichment (6-mer frequency, TF over GST control)"
same,binding signal,SPIC,"1.16 fold enrichment (6-mer frequency, TF over GST control)"
same,binding signal,ELF4,"1.07 fold enrichment (6-mer frequency, TF over GST control)"
same,binding signal,ELK4,"1.12 fold enrichment (6-mer frequency, TF over GST control)"
same,binding signal,ETV2,"1.21 fold enrichment (6-mer frequency, TF over GST control)"
same,binding signal,ELF3,"1.13 fold enrichment (6-mer frequency, TF over GST control)"
same,binding signal,CRX,"1.38 fold enrichment (6-mer frequency, TF over GST control)"
same,binding signal,ETV1,"1.1 fold enrichment (6-mer frequency, TF over GST control)"

# Reference: publication PMC7862700, “An all-to-all approach to the identification of sequence-specific readers for epigenetic DNA modifications on cytosine”
